Experimental data published in PubChem BioAssay (NCATS).
Inconclusive results are not listed. Unmarked numbers belong to inactive results. Activity calls are given as the source filed them. Calls follow the shape of the dose curve; as a rule, active = well fitted cell-killing curve with a large enough effect; inconclusive = small, poorly fitted or top-dose-only effect; inactive = flat fitted curve, though single readings scatter.

Experiment: Cell Viability - LYMP2-020 (AID 986);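 as to activity change, negative = viability loss: plate controls were DMSO only for no effect and tetraoctylammonium bromide at 92 µM for full effect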
Conditions: series mostly up to 92.2 µM; activity change, negative = viability loss: at the top concentration
Method in brief: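 Cytotoxicity in qHTS format: luminescent ATP readout from CellTiter-Glo after 24 h compound exposure at 37 C in complete medium. LYMP2-020 lymphoblastoid cells were seeded at 2500/well; concentration-response data fitted to the Hill equation for AC50.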
Also: nearly all actives have a fitted effect of over 55% in size.
Potency is read from the fitted curve at half-maximal effect.

Going from `O=C(O)/C=C\C(=O)O` to `O=C(O)c1cc(O)c(O)c(O)c1`, the “activity change, negative = viability loss” value falls from -2.52% to -3.75%.

Going from `Nc1ccc(O)c([N+](=O)[O-])c1` to `Nc1ccc([N+](=O)[O-])cc1O`, the “activity change, negative = viability loss” value rises from -22.4% to -0.504%.

First: Nc1nc2ccc([N+](=O)[O-])cc2s1
Second: Nc1ccc(O)c(C(=O)O)c1
The “activity change, negative = viability loss” value of the first is lower: -18% for the first, 3.67% for the second.

First: CN(C)c1ccc(N=NS(=O)(=O)O)cc1
Second: CC1(C)S[C@@H]2[C@H](NC(=O)[C@H](N)c3ccccc3)C(=O)N2[C@H]1C(=O)O
The “activity change, negative = viability loss” value of the first is lower: -17.8% for the first, -1.73% for the second.

First: CCCCCCCCCCCCCCCCCC(=O)O
Second: COc1cc(CNC(=O)CCCC/C=C/C(C)C)ccc1O
The “activity change, negative = viability loss” value of the first is higher: -11.7% for the first, -19.1% for the second.

First: c1ccc2sc(SSc3nc4ccccc4s3)nc2c1
Second: O=c1cc(-c2ccccc2)oc2ccccc12
The “activity change, negative = viability loss” value of the first is higher: -4.67% for the first, -17.5% for the second.

First: NCCO
Second: C#C[C@]1(O)CC[C@H]2[C@@H]3CCc4cc(O)ccc4[C@H]3CC[C@@]21C
The “activity change, negative = viability loss” value of the first is higher: -10.2% for the first, -21.1% for the second.

For `O=C1CN(/N=C/c2ccc([N+](=O)[O-])o2)C(=O)N1`, the “activity change, negative = viability loss” value was -16.1%.

In the case of `CN(C)c1ccc(C(=C2C=CC(=[N+](C)C)C=C2)c2ccccc2)cc1`, the Potency was 0.316 µM (active).
With `COc1cc(/C=C/C(=O)CC(=O)/C=C/c2ccc(O)c(OC)c2)ccc1O` the Potency was 31.6 µM (active).
For `CCCOC(=O)c1ccc(O)cc1`, the Potency was “inactive”.
In the case of `N=C1N=C(N)c2cc3ccccc3cc21`, the Potency was 39.8 µM (active).

Experiment: Cell Viability - LYMP2-022 (AID 987);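 also: cells exposed to compound for 24 hr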;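 as to viability change, negative = cytotoxic: 0% = DMSO alone and full effect = tetraoctylammonium bromide at 92 µM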
Conditions: LYMP2-022 lymphoblastoid cell viability; series mostly up to 92.2 µM; viability change, negative = cytotoxic: at the top concentration
Method in brief: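 Cytotoxicity read as decreased cellular ATP (CellTiter-Glo luminescence, 30 min room temperature) after 24 hours compound exposure of 2500 lymphoblastoid LYMP2-022 cells/well at 37 C. Concentration-response data fitted with standard Hill equation for AC50.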

Compared with `O=C(O)/C=C\C(=O)O`, `O=C(O)c1cc(O)c(O)c(O)c1` is lower in “viability change, negative = cytotoxic” value: -12.2% for the first, -29.2% for the second.

Compared with `Nc1ccc(O)c([N+](=O)[O-])c1`, `Nc1ccc([N+](=O)[O-])cc1O` is higher in “viability change, negative = cytotoxic” value: -19.4% for the first, -17.7% for the second.

First: Nc1nc2ccc([N+](=O)[O-])cc2s1
Second: Nc1ccc(O)c(C(=O)O)c1
The “viability change, negative = cytotoxic” value of the first is lower: -19.9% for the first, 9.11% for the second.

Going from `CN(C)c1ccc(N=NS(=O)(=O)O)cc1` to `CC1(C)S[C@@H]2[C@H](NC(=O)[C@H](N)c3ccccc3)C(=O)N2[C@H]1C(=O)O`, the “viability change, negative = cytotoxic” value rises from -25.1% to -7.94%.

Going from `CCCCCCCCCCCCCCCCCC(=O)O` to `COc1cc(CNC(=O)CCCC/C=C/C(C)C)ccc1O`, the “viability change, negative = cytotoxic” value falls from -7.51% to -23%.

First: c1ccc2sc(SSc3nc4ccccc4s3)nc2c1
Second: O=c1cc(-c2ccccc2)oc2ccccc12
The “viability change, negative = cytotoxic” value of the first is higher: 2.2% for the first, -22.6% for the second.

First: NCCO
Second: C#C[C@]1(O)CC[C@H]2[C@@H]3CCc4cc(O)ccc4[C@H]3CC[C@@]21C
The “viability change, negative = cytotoxic” value of the first is higher: -26% for the first, -27.4% for the second.

For `CN(C)c1ccc(C(=C2C=CC(=[N+](C)C)C=C2)c2ccccc2)cc1`, the Potency was 0.126 µM (active).
With `COc1cc(/C=C/C(=O)CC(=O)/C=C/c2ccc(O)c(OC)c2)ccc1O` the Potency was 25.1 µM (active).
With `CCCOC(=O)c1ccc(O)cc1` the Potency was “inactive”.
In the case of `N=C1N=C(N)c2cc3ccccc3cc21`, the Potency was 39.8 µM (active).
